Structures are written as SMILES. About 14,000 (4.5%) of roughly 310,000 compounds showed an effect of 50% or more. Effects have a minus sign here. The list comes from a sample in which strong results are over-represented; it also holds similar structures and randomly drawn compounds.
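Also: peak tail current of the secondary pulse compared with the same well before compound.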

For this test, the target named is human ether-à-go-go-related gene (hERG) potassium channel (human, UniProt Q12809). As to the kind of experiment: primary screen, population patch clamp on CHO cells stably expressing hERG; higher = less effect of the substance.
human ether-à-go-go-related gene (hERG) potassium channel, sequence (Q12809 whole entry, looked up): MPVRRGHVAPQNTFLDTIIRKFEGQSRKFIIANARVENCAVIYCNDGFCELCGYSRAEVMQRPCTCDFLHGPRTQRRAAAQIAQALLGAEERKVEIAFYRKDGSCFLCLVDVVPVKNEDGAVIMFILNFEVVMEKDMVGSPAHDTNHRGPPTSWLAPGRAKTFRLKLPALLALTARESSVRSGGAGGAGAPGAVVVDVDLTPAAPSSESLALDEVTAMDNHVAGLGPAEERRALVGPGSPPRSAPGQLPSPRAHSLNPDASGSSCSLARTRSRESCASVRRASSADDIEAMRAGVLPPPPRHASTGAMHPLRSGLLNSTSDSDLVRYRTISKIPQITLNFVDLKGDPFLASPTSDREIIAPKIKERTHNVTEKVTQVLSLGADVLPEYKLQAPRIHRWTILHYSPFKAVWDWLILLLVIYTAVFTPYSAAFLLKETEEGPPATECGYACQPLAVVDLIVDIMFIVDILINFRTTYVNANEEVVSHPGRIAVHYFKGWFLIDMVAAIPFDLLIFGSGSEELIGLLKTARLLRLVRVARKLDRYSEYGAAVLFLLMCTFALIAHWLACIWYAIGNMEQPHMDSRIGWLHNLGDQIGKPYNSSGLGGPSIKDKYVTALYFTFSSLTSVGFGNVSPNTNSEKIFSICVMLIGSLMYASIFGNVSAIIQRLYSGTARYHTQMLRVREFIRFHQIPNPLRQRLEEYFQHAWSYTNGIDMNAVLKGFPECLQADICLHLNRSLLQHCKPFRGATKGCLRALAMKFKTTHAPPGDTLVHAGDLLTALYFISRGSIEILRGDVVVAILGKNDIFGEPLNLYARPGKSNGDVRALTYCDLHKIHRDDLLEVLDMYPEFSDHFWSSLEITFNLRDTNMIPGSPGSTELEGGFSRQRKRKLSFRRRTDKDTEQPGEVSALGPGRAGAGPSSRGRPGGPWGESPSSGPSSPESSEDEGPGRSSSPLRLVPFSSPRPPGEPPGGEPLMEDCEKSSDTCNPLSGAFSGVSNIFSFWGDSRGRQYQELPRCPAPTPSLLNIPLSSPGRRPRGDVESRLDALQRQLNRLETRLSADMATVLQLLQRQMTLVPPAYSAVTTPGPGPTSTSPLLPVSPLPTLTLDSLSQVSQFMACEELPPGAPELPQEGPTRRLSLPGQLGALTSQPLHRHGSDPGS
Take `O=C(O)C1=CC2c3ccccc3C1c1ccccc12`: the “hERG current change (%, negative = inhibition) at 10uM” value is recorded as 17.4%.
The value for `CCCCCCCCCCOC(=O)Cn1c(COc2ccccc2OC)[n+](C)c2ccccc21.[Cl-]` was -77.3%; that for `Cc1ccc(NC(=O)Nc2ccc([N+](=O)[O-])cc2)nc1` was 9.85%.
The value for `Cc1ccc(-c2csc(N(CCCN3CCOCC3)C(=O)c3ccco3)n2)cc1.Cl` was -19.1%; that for `N#Cc1ccccc1OCC(=O)Nc1c(C(=O)C2CC2)oc2ccccc12` was 2.52%; that for `CCOc1ccc(CN(C)C(=O)CCNC(=O)c2ccco2)cc1` was 1.35%.
The result for `CCCNC(=O)c1ccc(N2CCC3(CC2)CC(c2ccc(Cl)cc2)=NO3)c([N+](=O)[O-])c1` reads -74.7%.
Consider `CN1CCN(C(=O)C2=C[C@H](c3coc4ccccc4c3=O)C[C@H](OCc3ccc(CO)cc3)O2)CC1`, for which the “hERG current change (%, negative = inhibition) at 10uM” value is reported as -41.1%.
The result for `COc1cccc(CN2CCN(C3CCOCC3)CC2CCO)c1` (stereo not drawn) reads 0.171%; that for `CN(C1CCCCC1)S(=O)(=O)c1ccc(S(=O)(=O)N2CCN(C(=O)c3ccccc3F)CC2)cc1`, -12.2%.
As for `C/C(=N/OC(=O)c1ccc(C)cc1)c1ccc(N2C(=O)C3CCCCC3C2=O)cc1` (stereo not drawn), the “hERG current change (%, negative = inhibition) at 10uM” value was determined as 16%.
Turning to `CCNc1nc(CSc2ccccc2)nc2sc(C)c(C)c12`, the “hERG current change (%, negative = inhibition) at 10uM” value is 1.64%.
The result for `CN(C(=O)CSc1nc2cc([N+](=O)[O-])ccc2n1-c1ccc(F)cc1)C1CCS(=O)(=O)C1` (stereo not drawn) reads 2.56%; that for `CCCCCn1c(SCC2CCCO2)nc2cc(C(=O)N3CCC(C(N)=O)CC3)ccc2c1=O` (stereo not drawn), -64.7%.
The value for `COc1cc(OC)cc(C(=O)N2CCC(N3CCN(c4ccccc4)CC3)CC2)c1` was -26.9%.
The value for `O=C(NCc1cccs1)c1ccccc1F` was -3.47%.
As for `O=C(CSc1nnc(CN2CCOCC2)n1-c1ccccc1)Nc1ccc(Cl)cc1`, the “hERG current change (%, negative = inhibition) at 10uM” value was -32.5%.
The value for `C[N+]1(CC(=O)NNc2c3ccccc3nc3ccccc23)CCOCC1.[Br-]` was 3.64%.
The result for `CCOc1cc(C2NC(=O)NC2=O)ccc1O` (stereo not drawn) reads 17.4%; that for `Cc1ccc(SCC(=O)NC2CC2)cc1`, 13.3%; that for `CC(C)(C#N)NC(=O)c1ccco1`, 4.37%.
Regarding `CCN(c1ccccc1)S(=O)(=O)c1ccc(C(=O)N(C)CCc2ccc(OC)c(OC)c2)cc1`, the “hERG current change (%, negative = inhibition) at 10uM” value is given as -13.8%.
On to `CSCCC(NC(=O)c1ccccc1Cl)C(=O)N1CCN(C(C)=O)CC1` (stereo not drawn), for which the “hERG current change (%, negative = inhibition) at 10uM” value is on record as -26.9%.
The result for `COc1ccc(C(CNC(=O)C(=O)Nc2ccc3c(c2)OCCO3)N2CCN(C)CC2)cc1` (stereo not drawn) reads -45.1%.
The value for `C#CCOCCOCCOCCNc1nc(N2CCN(C(=O)CCCCCCCCCCNC(=O)[C@H](CO)n3cc(CCCSC)nn3)CC2)nc(N2CCN(C(=O)CCCCCCCCCCNC(=O)[C@@H]([C@H](C)O)n3cc(C)nn3)CC2)n1` was 8.18%; that for `Cc1ccc(C)c(S(=O)(=O)N2CCCOC2CNC(=O)C(=O)NCc2ccccn2)c1` (stereo not drawn) was 5.01%.
The result for `c1ccc(C[C@H]2CNCCN2CC2(c3ccccc3)CC2)cc1` reads -14.9%; that for `COCCNC(=O)c1sc2nc(-c3ccccc3)cn2c1C`, -11.5%; that for `O=C(Cc1ccc([N+](=O)[O-])cc1)N1CCN(c2ccc([N+](=O)[O-])cc2)CC1`, -73.7%.
Consider `CCC(=O)Nc1cccc(NC(=O)c2cccc([N+](=O)[O-])c2)c1`, for which the “hERG current change (%, negative = inhibition) at 10uM” value is given as -61.2%.
The value for `O=C1NC(=O)C(CCc2ccncc2)(CCc2ccncc2)C(=O)N1CCc1ccc(F)cc1` was -68.5%; that for `COCCn1c(C)nnc1SCC(=O)NNC(=O)c1ccc(Cl)cc1` was 16.4%.
The result for `COCCN(CC(=O)NC1CCCCC1)C(=O)CCCC(=O)Nc1ccccn1` reads 10%; that for `COc1ccc(NC(=O)C(CCSC)N2C(=O)c3ccccc3C2=O)cc1` (stereo not drawn), -10.3%.
Take `CCN(CCO)c1nc(N2CCCCC2)c2cnn(C)c2n1`: the “hERG current change (%, negative = inhibition) at 10uM” value was 3.12%.
`Oc1ccc(/C=N/NC(=S)Nc2cccnc2)c(O)c1`: the “hERG current change (%, negative = inhibition) at 10uM” value was 17.5%.
Turning to `Cn1c(=O)c2c(nc(SCC(=O)Nc3ccccc3N3CCCCC3)n2C)n(C)c1=O`, the “hERG current change (%, negative = inhibition) at 10uM” value is -54%.
The value for `O=C(CN1CCC(n2nnc3cc(F)ccc32)CC1)NCCc1ccccc1` was -41.5%; that for `CCCn1c(N2CCN(Cc3cccc(C)c3)CC2)nc2c1c(=O)[nH]c(=O)n2C` was -53%.
Turning to `COc1cccc(CN2CCNC(=O)C2CC(=O)NCCc2ccccn2)c1` (stereo not drawn), the “hERG current change (%, negative = inhibition) at 10uM” value is reported as 9.8%.
Take `COc1ccc(CCN2CCCC(CN(C)C(=O)c3ccoc3)C2)cc1` (stereo not drawn): the “hERG current change (%, negative = inhibition) at 10uM” value is -72.9%.
The result for `CC(C)(C)[C@H]1C=C(C(=O)NCc2ccccc2)O[C@@H](OCc2ccc(CO)cc2)C1` reads -12.9%; that for `CCOC(=O)N1CCN(C(=O)c2cccn3c(=O)c4sccc4nc23)CC1`, -35.9%; that for `CS(=O)(=O)c1ccc(Cl)c(NC(=O)c2cccc(-n3cnnn3)c2)c1`, -65.6%.
The value for `CCn1c(SCC(=O)NCCc2ccccc2)nnc1-c1cccs1` was -27.6%; that for `O=C(COc1ccccc1)Nc1ccccc1N1CCN(c2ccccc2)CC1` was 1.02%; that for `Cl.O=[N+]([O-])c1ccc2ncnc(N3CCN(Cc4ccc5c(c4)OCO5)CC3)c2c1` was -24.6%.
The result for `COc1cc2c(cc1OC)C(C)NCC2.Cl` (stereo not drawn) reads 14.1%.
Turning to `Cc1ccc(NC(=O)COc2coc(CN3CCN(c4ccccc4)CC3)cc2=O)cc1`, the “hERG current change (%, negative = inhibition) at 10uM” value was 1.7%.
The result for `O=C(/C(=C/c1ccc(Cl)cc1)c1nc2ccccc2[nH]1)c1cccs1` reads 2.82%; that for `O=C(NCc1ccc(F)cc1)C1CCN(C(=O)Nc2ccc(F)cc2)CC1`, -49.2%; that for `COc1ccc(C)cc1NC(=O)C(Sc1nncn1C)c1ccccc1` (stereo not drawn), -3.91%.
Regarding `CCN(CC(=O)Nc1c(C(=O)OC)[nH]c2ccccc12)c1ccc2c(c1)OCO2`, the “hERG current change (%, negative = inhibition) at 10uM” value stood at -17.4%.
On to `CCN(CC)CCn1nc2c3c(cccc3c1=O)-c1ccccc1-2`, for which the “hERG current change (%, negative = inhibition) at 10uM” value is given as -70.2%.
On to `O=C(Nc1ccc2c(c1)OCO2)C1CCN(C(=O)c2ccc(Br)cc2)CC1`, for which the “hERG current change (%, negative = inhibition) at 10uM” value was -70.5%.
The result for `O=Cc1c(Cl)cccc1Cl` reads 13.9%; that for `Cc1ccc(SC(C)C(=O)NCc2cccnc2)cc1` (stereo not drawn), 5.44%; that for `O=C(Nc1ccnn1C1CCN(C2CCOCC2)CC1)c1cccc(F)c1`, -1.9%.
The result for `COC(=O)Cc1ccc(NC(=S)N2CCCC(C)C2)cc1` (stereo not drawn) reads 12.7%; that for `CCc1cc(=O)oc2cc(C)cc(OC(C)C(=O)NCCCn3ccnc3)c12` (stereo not drawn), -30.9%; that for `Cc1ccc(/C=N\NC(=O)Cc2noc3ccccc23)cc1`, 15.6%.
The result for `CCOc1ccc(CN2CCN(c3ncnc4scc(-c5ccccc5)c34)CC2)cc1` reads -75.3%; that for `CSc1ccccc1C(=O)N1CCOCC1`, 20%.
`O=C([O-])C(CCCCNS(=O)(=O)c1ccc(F)cc1)NS(=O)(=O)c1ccc(F)cc1.[K+]` (stereo not drawn): the “hERG current change (%, negative = inhibition) at 10uM” value is reported as 20.3%.
The result for `Cc1ccc(N(Cc2cc(=O)[nH]c3ccccc23)C(=O)c2ccco2)cc1` reads -34.4%; that for `COc1ccc(-c2nn(-c3ccccc3)cc2/C=N/N=C(N)N)cc1OC`, -27.8%.
The result for `Cc1ccc2c(c1)c1nc3ccccc3nc1n2CCN1CCOCC1` reads -62.8%; that for `CNCc1c(OCc2ccc(F)cc2)ccc2ccccc12.Cl`, -49.1%.
For `COc1ccc(CC2(CO)CCN(C(C)Cc3ccc(Cl)cc3)CC2)cc1` (stereo not drawn), the “hERG current change (%, negative = inhibition) at 10uM” value was -80.4%.
The result for `Cc1ccc(-c2noc(C3CCCN(C(=O)c4ccc(Cl)cc4)C3)n2)o1` (stereo not drawn) reads -55.2%; that for `Cc1cccc(-n2c(-c3ccccc3)c[nH]c2=S)c1C`, 14.6%; that for `CCOc1ccc(C)cc1S(=O)(=O)n1ccc(C)n1`, 4.82%.
Consider `Cc1cc(Br)ccc1OCCCCN1CCCCC1.O=C(O)C(=O)O`, for which the “hERG current change (%, negative = inhibition) at 10uM” value was -78.9%.
The result for `CC(C)c1cc(-c2cc(C(=O)Nc3ccccc3)on2)nc(NCC2CC2)n1` reads 10.3%; that for `Cc1ccc(CSC2=Nc3ccccc3C3=NC(CCC(=O)NCc4ccco4)C(=O)N23)cc1` (stereo not drawn), -68.8%.
The result for `Cc1ccc(NC(=S)NCC2CCN(C(C)c3ccccc3)C2)cc1` (stereo not drawn) reads -57.5%; that for `O=C(NNS(=O)(=O)c1ccc(C(F)(F)F)cc1)c1cnn(-c2ccccc2)c1C(F)(F)F`, 11.5%; that for `Cc1csc(NC(=O)C(C)Oc2ccc(Cl)cc2C)n1` (stereo not drawn), -21%.
Consider `O=C(N/N=C/c1coc2ccc(Cl)cc2c1=O)c1ccncc1`, for which the “hERG current change (%, negative = inhibition) at 10uM” value is listed as 6.28%.
The result for `O=C(NCc1ccccc1)c1cc(S(=O)(=O)N2CCCCC2)ccc1N1CCOCC1` reads -20.1%.
The value for `Cc1ccc(Nc2cc(C)nc3ccccc23)c(C)c1` was -42.8%; that for `O=C(CSc1nc2ccsc2c(=O)n1Cc1ccc(C(=O)O)cc1)NCc1ccco1` was 2.08%; that for `Cc1ccc(S(=O)(=O)c2nc(NCCCn3ccnc3)sc2Cl)cc1` was -78.6%.
In the case of `Cc1ccc(C2N(c3nccs3)C(=O)C3CCCN32)cc1` (stereo not drawn), the “hERG current change (%, negative = inhibition) at 10uM” value is -4.54%.

The record behind these values is PMC4336329 (PLoS ONE, 2015).
